“And” between values parts separate entries of the source, which are not always exact repeats. Equal entries are not always repeated. Structures can show the parent of a compound that is named as a salt.
Columns and labels:
Assay in all cases: cell viability relative to vehicle control; higher = less cytotoxic
Conditions in all cases: 10 µM
K562 = test system: K562
Method in brief: (§1)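 Four leukaemia lines, as CRISPR-edited mutant clones and isogenic wild-type clones, were tested against Selleck bioactive, kinase and epigenetic probe libraries after removal of identity-inconsistent compounds. Cells were exposed to a single 10 µM dose for 48 h, and CellTiter-Glo luminescence was then read. Viability was calculated relative to the on-plate vehicle control.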

MARIMO = test system: MARIMO
Method in brief: as §1

MOLM14 = test system: MOLM14
Method in brief: as §1

OCI-AML2 = test system: OCI-AML2
Method in brief: as §1

| Structure (SMILES) | cell viability (K562; SRSF2 genotype: SRSF2 P95H/wt) | cell viability (K562; SRSF2 genotype: SRSF2 wt/wt) [%] | cell viability (MARIMO; SRSF2 genotype: SRSF2 P95H/wt) [%] | cell viability (MARIMO; SRSF2 genotype: SRSF2 wt/wt) [%] | cell viability (MOLM14; SRSF2 genotype: SRSF2 P95H/wt) [%] | cell viability (MOLM14; SRSF2 genotype: SRSF2 wt/wt) [%] | cell viability (OCI-AML2; SRSF2 genotype: P95H/wt) [%] | cell viability (OCI-AML2; SRSF2 genotype: wt/wt) [%] |
| --- | --- | --- | --- | --- | --- | --- | --- | --- |
| CCC(C)C(NC(=O)C(C(C)CC)N(C)C(C)=O)C(=O)NC(C(=O)NC(CC(C)C)C(=O)C1(C)CO1)C(C)O (stereo not given) [Epoxomicin (BU-4061T)] | 1.56% and 1.91% | 0.91 | 0.3 | 0.71 | 0.14 | 0.17 | 0.15 | 0.14 |
| COc1ccccc1Oc1c(NS(=O)(=O)c2ccc(C(C)(C)C)cc2)nc(-c2ncccn2)nc1OCCO [Bosentan Hydrate] | 99.5% and 99.8% | 98.6 | 97.3 | 104 | 97.1 | 105 | 112 | 95.2 |
| C=C1CCC[C@]2(C)C[C@]3(O)OC(=O)C(C)=C3C[C@@H]12 [Atractylenolide III] | 105% and 101% | 99.3 | 101 | 102 | 102 | 99 | 94.9 | 106 |
| COc1cc(C(=O)NC2CCCNC2)cc(OC)c1OC (stereo not given) [Troxipide] | 98.2% and 99.3% | 101 | 102 | 106 | 103 | 100 | 99.7 | 105 |
| CCC[C@@H]1C[C@@H](C(=O)N[C@@H]([C@H]2O[C@H](SC)[C@H](O)[C@@H](O)[C@H]2O)[C@H](C)Cl)N(C)C1 [Clindamycin] | 96.3% and 99.1% | 103 | 104 | 106 | 95.3 | 99.8 | 113 | 98.9 |
| O=C(Nc1ccccc1)Nc1ccc(-c2ccc(C(=O)[C@@H]3CCC[C@H]3C(=O)O)cc2)cc1 | 96.9% and 97.6% | 98.8 | 106 | 106 | 102 | 103 | 103 | 109 |
| C=CC(=O)Nc1cc(Nc2nccc(-c3c[nH]c4ccccc34)n2)c(OC)cc1N(C)CCN(C)C | 12.6% and 20.8% | 24 | 6.47 | 9.15 | 0.38 | 0.41 | 0.35 | 0.67 |
| CC(C)(Oc1ccc(Cl)cc1)C(=O)OCCOC(=O)c1cccnc1 [Etofibrate] | 96% and 91.7% | 95.4 | 93.2 | 100 | 94.7 | 101 | 83.5 | 77.5 |
| O=C1Nc2ccc(I)cc2C1=Cc1cc(Br)c(O)c(Br)c1 | 96.6% and 89.4% | 90.1 | 89.9 | 109 | 84.7 | 93.8 | 86.7 | 90.7 |
| CC(/C=C/C=C(\C)C(=O)O[C@@H]1O[C@H](CO)[C@@H](O)[C@H](O)[C@H]1O)=C\C=C\C=C(C)\C=C\C=C(/C)C(=O)O[C@@H]1O[C@H](CO[C@@H]2O[C@H](CO)[C@@H](O)[C@H](O)[C@H]2O)[C@@H](O)[C@H](O)[C@H]1O [Crocin II] | 109% and 106% | 99.8 | 104 | 110 | 87.5 | 104 | 97.4 | 106 |
| CN(CCN1CCC(OC(=O)Nc2ccccc2-c2ccccc2)CC1)C(=O)c1ccc(CN2CCC(C(N)=O)CC2)cc1 [Revefenacin] | 94.7% and 89.9% | 92.8 | 82.7 | 90.8 | 87.1 | 92.2 | 83.2 | 83.5 |
| CCOC(=O)[C@H](CCc1ccccc1)N[C@@H](C)C(=O)N1Cc2ccccc2C[C@H]1C(=O)O [Quinapril hydrochloride (Accupril)] | 97.3% and 108% | 106 | 102 | 106 | 104 | 103 | 107 | 104 |
| CC(C)[C@H](N)C(=O)OCC(CO)OCn1cnc2c(=O)nc(N)[nH]c21 (stereo not given in full) [Valganciclovir Hydrochloride] | 86.3% and 81.6% | 83.1 | 90.7 | 84.8 | 87.2 | 88.3 | 77 | 89.2 |
| COc1cc(/C=C/C(=O)O)ccc1O [Fumalic acid (Ferulic acid)] | 98.4% and 103% | 100 | 92.1 | 105 | 103 | 101 | 92.9 | 105 |
| COC(=O)C1=COC(OC2OC(CO)C(O)C(O)C2O)C2C(CO)=CC(O)C12 (stereo not given) | 105% and 104% | 109 | 105 | 93.2 | 105 | 107 | 98.6 | 98.7 |
| Cc1cccc(-c2[nH]c(C(C)(C)C)nc2-c2ccc3nccnc3c2)n1 | 111% and 95.8% | 99.7 | 108 | 105 | 105 | 101 | 108 | 115 |
| CC[C@H]1OC(=O)[C@H](C)[C@@H](O[C@H]2C[C@@](C)(OC)[C@@H](O)[C@H](C)O2)[C@H](C)[C@@H](O[C@@H]2O[C@H](C)C[C@H](N(C)C)[C@H]2O)[C@](C)(O)C[C@@H](C)/C(=N\OCOCCOC)[C@H](C)[C@@H](O)[C@]1(C)O [Roxithromycin (Roxl-150)] | 104% and 106% | 94.9 | 103 | 105 | 101 | 100 | 93.6 | 105 |
| [Na+].[Na+].[Na+].[Na+].[Na+].[Na+].[O]=[W](=[O])([O-])[O-].[O]=[W](=[O])([O-])[O-].[O]=[W](=[O])([O-])[O-].[O]=[W](=[O])=[O].[O]=[W](=[O])=[O].[O]=[W](=[O])=[O].[O]=[W](=[O])=[O].[O]=[W](=[O])=[O].[O]=[W](=[O])=[O].[O]=[W](=[O])=[O].[O]=[W](=[O])=[O].[O]=[W](=[O])=[O] [SodiuM Metatungstate] | 103% and 109% | 106 | 121 | 106 | 103 | 109 | 88.9 | 93.5 |
| CN1CC2c3ccccc3Oc3ccc(Cl)cc3C2C1 (stereo not given) [Asenapine maleate] | 88.3% and 92.2% | 88.2 | 63 | 78.8 | 88 | 92.6 | 69.9 | 73.2 |
| CN1C(C(=O)Nc2ccccn2)=C(O)c2sc(Cl)cc2S1(=O)=O [Lornoxicam (Xefo)] | 94.3% and 91.8% | 87.5 | 87.2 | 95.8 | 91 | 87.8 | 92.8 | 94.5 |

| Structure (SMILES) | cell viability (K562; SRSF2 genotype: SRSF2 P95H/wt) | cell viability (K562; SRSF2 genotype: SRSF2 wt/wt) [%] | cell viability (MARIMO; SRSF2 genotype: SRSF2 P95H/wt) [%] | cell viability (MARIMO; SRSF2 genotype: SRSF2 wt/wt) [%] | cell viability (MOLM14; SRSF2 genotype: SRSF2 P95H/wt) [%] | cell viability (MOLM14; SRSF2 genotype: SRSF2 wt/wt) [%] | cell viability (OCI-AML2; SRSF2 genotype: P95H/wt) [%] | cell viability (OCI-AML2; SRSF2 genotype: wt/wt) [%] |
| --- | --- | --- | --- | --- | --- | --- | --- | --- |
| C[C@@H]1O[C@@H](OC[C@H]2O[C@@H](Oc3cc(O)c4c(c3)O[C@H](c3ccc(O)cc3)CC4=O)[C@H](O)[C@@H](O)[C@@H]2O)[C@H](O)[C@H](O)[C@H]1O [Narirutin] | 96.8% and 92.1% | 92.3 | 98.2 | 97.5 | 98.9 | 96.8 | 101 | 99.4 |
| CC(=O)Cc1cc(=O)c2c(C)cc(O)c([C@@H]3O[C@H](CO)[C@@H](O)[C@H](O)[C@H]3O)c2o1 [Aloesin] | 101% and 97.6% | 102 | 102 | 104 | 109 | 101 | 105 | 105 |
| Cc1c[nH]c(C=C2C(=O)Nc3ccccc32)c1CCC(=O)O | 91.9% and 93.8% | 91.2 | 95.2 | 92.2 | 32.7 | 28 | 54.2 | 58.1 |
| O=c1c(O)c(-c2ccc(O)c(O)c2)oc2cc(O)cc(O)c12 [Quercetin (Sophoretin)] | 97.3% and 89.3% | 91.5 | 93.9 | 93.6 | 98.3 | 97.5 | 93.8 | 81.5 |
| COc1ccc(-c2cc(=O)c3c(O)cc(O[C@@H]4O[C@H](CO[C@@H]5O[C@@H](C)[C@H](O)[C@@H](O)[C@H]5O)[C@@H](O)[C@H](O)[C@H]4O)cc3o2)cc1O [Diosmin] | 90.8% and 97.8% | 89.9 | 94.8 | 101 | 97.6 | 92.4 | 90.4 | 92.4 |
| CCCC(=O)O[C@]1(C(=O)COC(C)=O)CC[C@H]2[C@@H]3C[C@H](F)C4=CC(=O)C=C[C@]4(C)[C@@]3(F)[C@@H](O)C[C@@]21C [Difluprednate] | 96.9% and 99% | 99.4 | 102 | 100 | 91.2 | 92.1 | 109 | 107 |
| Cc1ncc(NC(=O)c2cccc(C(F)(F)F)c2)cc1-c1cnc(OC2CCOCC2)c(N2CCOCC2)c1 | 61.6% and 73.4% | 71.2 | 41.2 | 40.3 | 48.2 | 40.7 | 30.6 | 39 |
| CC(C)Oc1ccc(-c2cnc3c(-c4ccnc5ccccc45)cnn3c2)cc1 | 86.4% and 88.6% | 84.7 | 86.1 | 98 | 84.6 | 90.4 | 82.2 | 78.1 |
| CNC[C@H](O)[C@@H](O)[C@H](O)[C@H](O)CO [Meglumine] | 108% and 107% | 107 | 108 | 106 | 101 | 107 | 112 | 109 |
| NC(=O)c1cccc2cn(-c3ccc(C4CCCNC4)cc3)nc12 (stereo not given) [MK-4827(Niraparib)] | 102% and 104% | 86.9 | 40.9 | 57.4 | 25.2 | 8.96 | 45.3 | 51.5 |
| CNCCN(C)Cc1c[nH]nc1-c1ccc(O[C@H]2C[C@H](OCCC3CCOCC3)C2)cc1 | 90% and 92.8% | 89.7 | 89 | 92.4 | 79.4 | 96.4 | 67.1 | 75.1 |
| CC[C@H]1OC(=O)[C@H](C)[C@@H](O[C@H]2C[C@@](C)(OC)[C@@H](O)[C@H](C)O2)[C@H](C)[C@@H](O[C@@H]2O[C@H](C)C[C@H](N(C)C)[C@H]2O)[C@](C)(O)C[C@@H](C)[C@@H]2N[C@@H](COCCOC)O[C@H]([C@H]2C)[C@]1(C)O [Dirithromycin] | 98.3% and 98% | 98.5 | 97.1 | 109 | 98.7 | 102 | 94.6 | 107 |
| Cc1[nH]c2ccccc2c1CCNCc1ccc(/C=C/C(=O)NO)cc1 [Panobinostat (LBH589)] | 1.37% and 8.1% | 2.36 | 3.16 | 7.58 | 0.67 | 0.53 | 1.13 | 1.48 |
| CC1OC(OC2C(OC3CCC4(C)C(CCC5(C)C4CC=C4C6CC(C)(C)CCC6(C(=O)OC6OC(COC7OC(CO)C(O)C(O)C7O)C(O)C(O)C6O)CCC45C)C3(C)CO)OCC(O)C2O)C(O)C(O)C1O (stereo not given) [Dipsacoside B] | 101% and 103% | 104 | 97.5 | 98.2 | 106 | 98.3 | 101 | 103 |
| COc1ccc(/C=C/C(=O)Nc2ccccc2C(=O)O)cc1OC | 98.1% and 98% | 98.1 | 108 | 102 | 98.9 | 100 | 113 | 102 |
| Cc1ccn[nH]1 [3-Methylpyrazole] | 112% and 104% | 103 | 107 | 110 | 99.3 | 105 | 95.4 | 106 |
| Cc1ccc(S(=O)(=O)Nc2cc(-c3ccc(C#N)s3)ccc2C)cc1 | 12.9% and 36.3% | 33.5 | 7.34 | 8.88 | 1.58 | 1.53 | 2.78 | 5.12 |
| CC[C@H]1OC(=O)C[C@@H](O)[C@H](C)[C@@H](O[C@@H]2O[C@H](C)[C@@H](O)[C@H](N(C)C)[C@H]2O)[C@@H](CCN2C[C@H](C)C[C@H](C)C2)C[C@@H](C)C(=O)/C=C/C(C)=C/[C@@H]1CO[C@@H]1O[C@H](C)[C@@H](O)[C@@H](OC)[C@H]1OC [Tilmicosin phosphate] | 102% | 108 | 98 | 103 | 106 | 101 | 108 | 112 |
| CCN(CC)CCOCCOC(=O)C1(c2ccccc2)CCCC1 [Pentoxyverine Citrate] | 98.4% and 105% | 108 | 92.9 | 104 | 96.4 | 104 | 112 | 97 |
| O=[N+]([O-])c1ccc(S(=O)(=O)N2CCN(c3ccnc4cc(Cl)ccc34)CC2)c([N+](=O)[O-])c1 | 69.2% and 80.5% | 71.8 | 27.1 | 30.7 | 2.07 | 22.7 | 0.47 | 0.54 |

— the supplement of paper PMC10981050
